PubChem BioAssay (NCI)
The panel holds about 83,000 compounds, 20% with a hit somewhere; the sample as a whole holds those more often.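 Cell lines were cultured in 96-well plates, exposed to a single compound concentration, and assessed for percent growth 48 hours later.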 Unmarked numbers belong to inactive results. Active and inactive are the calls of the source. Rule for the calls: active = growth percent below 10; inactive = the rest.

system: RPMI-8226 leukemia; assay: NCI-60 one-dose screen, 48 h (100 = growth as untreated, 0 = no growth, -100 = all killed); details: 10 µM unless noted

| SMILES | growth |
| --- | --- |
| COc1cccc(-c2nc3sccn3c2-c2ccnc(NCCCNS(=O)(=O)c3c(Cl)cccc3Cl)c2)c1 | 4.47% (active) |
| CC1=NN(c2nc(-c3ccc(Cl)cc3)c(C#N)c(N3CCOCC3)n2)C(=O)C1 | 57.1% |
| Cc1nc2c3c(-c4ccccc4)c(-c4ccccc4)oc3ncn2n1 | 92.7% |
| C=CC(=O)Nc1cccc(-c2nc(SC)nc(NCc3ccccc3)c2C#N)c1 | 38.5% |
| N#Cc1c(N)n(CCNC(=O)c2ccccc2)c2nc3ccccc3nc12 | 179% |
| C=C(C)[C@@H]1CC[C@]2(C(=O)OC)CC[C@]3(C)[C@H](CC[C@@H]4[C@@]5(C)C/C(=C/c6cccc(I)c6)C(=O)C(C)(C)[C@@H]5CC[C@]43C)[C@@H]12 | 95.7% |
| Cc1c(/C=C/[N+](=O)[O-])ccc2c1[nH]c1ccccc12 | -15% (active) |
| COc1cc(/C=C/c2cc(O)c3cc(C(C)=O)c(=O)oc3c2)cc2c1O[C@]1(C)CC[C@@H](O)C(C)(C)[C@H]1C2 | -22.6% (active) |
| CCCOc1ccc2nc(NC(=O)OC)[nH]c2c1 | 7.83% (active) |
| COc1cc(/C=C/C(=O)c2ccc(O)c(CN3CCN(c4cc5c(cc4F)c(=O)c(C(=O)O)cn5C4CC4)CC3)c2)cc(OC)c1OC | -3.9% (active) |
| C=CCSSc1ncnc2c1ncn2C1OC(CO)C(O)C1O (configuration not stated) | -8.17% (active) |
| COc1cc2nc(N3CCCC3)nc(NCc3ccccc3)c2cc1OC | 12.7% |
| CC[C@H]1OC(=O)[C@H](C)[C@@H](O[C@H]2C[C@@](C)(OC)[C@@H](O)[C@H](C)O2)[C@H](C)[C@@H](O[C@@H]2O[C@H](C)C[C@H](N(C)C)[C@H]2O)[C@](C)(O)C[C@H](C)CN(C)[C@H](C)[C@@H](O)[C@]1(C)O | 107% |
| CSc1nc(NCCN2CCOCC2)c(C#N)c(-c2cccc([N+](=O)[O-])c2)n1 | 100% |
| CC(C)c1c(C(=O)c2ccccc2)c(-c2ccccc2)c(-c2ccc(F)cc2)n1CC[C@@H](O)C[C@@H](O)CC(=O)O | 67.1% |
| N#CCCN=Nc1c(O)[nH]c2ccc([N+](=O)[O-])cc12 | 105% |

| SMILES | growth |
| --- | --- |
| CC[C@@H]1O[C@H](O[C@@H](c2cnc[nH]2)[C@H](NC(=O)c2nc([C@H](CC(N)=O)NC[C@@H](N)C(N)=O)nc(N)c2C)C(=O)N[C@H](C)[C@H](O)[C@H](C)C(=O)N[C@@H](C(=O)NCCc2nc(-c3nc(C(=O)NCCCCN=C(N)N)cs3)cs2)[C@@H](C)O)[C@H](O[C@@H]2O[C@H](CO)[C@H](O)[C@H](OC(N)=O)[C@@H]2O)[C@H](C)[C@@H]1C | 73% |
| COc1cc2nc(N3CCCC3)nc(Nc3ccccc3)c2cc1OC | -19.8% (active) |
| Nc1nc2ncc(CCNc3ccc(C(=O)O)cc3)nc2c(=O)[nH]1 | 99.4% |
| CCCN1CCN(c2ccc3nc(-c4ccc5nc(-c6ccc(OCC)cc6)[nH]c5c4)[nH]c3c2)CC1 | -38.8% (active) |
| COc1ccc(Nc2nc(SC)nc(-c3cccc([N+](=O)[O-])c3)c2C#N)cc1 | 98.4% |
| O=C1CC(=NCC(=O)n2c(-c3ccccc3)nc3ccccc32)NN1 | 104% |
| CC(C)(O)c1cn(CCCCN2C(=O)C(=O)c3ccccc32)nn1 | 95.9% |
| CCCCCCCCCCCCC[N+](C)(C)Cc1ccccc1 | -50.9% (active) |
| COc1ccc(/C=C/C(=O)c2ccc(O)c(CN3CCN(c4cc5c(cc4F)c(=O)c(C(=O)O)cn5C4CC4)CC3)c2)cc1 | -3.49% (active) |
| O=S(=O)(Nc1ccc(OC(F)F)cc1)c1ccc(-c2cnc(C3CC3)o2)cc1 | 52.8% |
| N#C/C(=C\c1ccc(-c2cc(C(F)(F)F)ccc2Cl)o1)c1nc(-c2ccco2)cs1 | 101% |
| O=C(O)c1ccc(N=CC(=O)c2ccc(-c3ccccc3)cc2)cc1 | 90.3% |
| COc1cccc(-c2nn(C(C)(C)C)cc2-c2ccnc(NCCCNS(=O)(=O)c3ccc(C)cc3)c2)c1 | 99.3% |
| CC(C)n1c(/C=C/[C@@H](O)C[C@@H](O)CC(=O)O)c(-c2ccc(F)cc2)c2ccccc21 | 53.2% |
| N#Cc1c(-c2ccc(Cl)cc2)nc(N/N=C/c2cccc(Br)c2)nc1N1CCOCC1 | 56% |
| COc1ccc(-c2nc3ccc(-c4nc5ccc(N6CCN(c7ccncc7)CC6)cc5[nH]4)cc3[nH]2)cc1OC | 53.5% |
